WRN helicase inh: inhibitors of human WRN helicase; Q14191; WRN helicase unwinding, fluorescent forked duplex, kinetic; Potency, µM (titrated, usually from 114 µM), for the others: top-dose activity change, negative = inhibition, usual class: inhibitors; 0.46% of 360,000 active; AID 651768; note: potency is the fitted concentration of half-maximal effect; % is set by controls: 0 for no effect and ±100 for the full control effect; nearly all actives have a fitted effect of over 55% in size
Target sequence (Q14191 whole entry, looked up): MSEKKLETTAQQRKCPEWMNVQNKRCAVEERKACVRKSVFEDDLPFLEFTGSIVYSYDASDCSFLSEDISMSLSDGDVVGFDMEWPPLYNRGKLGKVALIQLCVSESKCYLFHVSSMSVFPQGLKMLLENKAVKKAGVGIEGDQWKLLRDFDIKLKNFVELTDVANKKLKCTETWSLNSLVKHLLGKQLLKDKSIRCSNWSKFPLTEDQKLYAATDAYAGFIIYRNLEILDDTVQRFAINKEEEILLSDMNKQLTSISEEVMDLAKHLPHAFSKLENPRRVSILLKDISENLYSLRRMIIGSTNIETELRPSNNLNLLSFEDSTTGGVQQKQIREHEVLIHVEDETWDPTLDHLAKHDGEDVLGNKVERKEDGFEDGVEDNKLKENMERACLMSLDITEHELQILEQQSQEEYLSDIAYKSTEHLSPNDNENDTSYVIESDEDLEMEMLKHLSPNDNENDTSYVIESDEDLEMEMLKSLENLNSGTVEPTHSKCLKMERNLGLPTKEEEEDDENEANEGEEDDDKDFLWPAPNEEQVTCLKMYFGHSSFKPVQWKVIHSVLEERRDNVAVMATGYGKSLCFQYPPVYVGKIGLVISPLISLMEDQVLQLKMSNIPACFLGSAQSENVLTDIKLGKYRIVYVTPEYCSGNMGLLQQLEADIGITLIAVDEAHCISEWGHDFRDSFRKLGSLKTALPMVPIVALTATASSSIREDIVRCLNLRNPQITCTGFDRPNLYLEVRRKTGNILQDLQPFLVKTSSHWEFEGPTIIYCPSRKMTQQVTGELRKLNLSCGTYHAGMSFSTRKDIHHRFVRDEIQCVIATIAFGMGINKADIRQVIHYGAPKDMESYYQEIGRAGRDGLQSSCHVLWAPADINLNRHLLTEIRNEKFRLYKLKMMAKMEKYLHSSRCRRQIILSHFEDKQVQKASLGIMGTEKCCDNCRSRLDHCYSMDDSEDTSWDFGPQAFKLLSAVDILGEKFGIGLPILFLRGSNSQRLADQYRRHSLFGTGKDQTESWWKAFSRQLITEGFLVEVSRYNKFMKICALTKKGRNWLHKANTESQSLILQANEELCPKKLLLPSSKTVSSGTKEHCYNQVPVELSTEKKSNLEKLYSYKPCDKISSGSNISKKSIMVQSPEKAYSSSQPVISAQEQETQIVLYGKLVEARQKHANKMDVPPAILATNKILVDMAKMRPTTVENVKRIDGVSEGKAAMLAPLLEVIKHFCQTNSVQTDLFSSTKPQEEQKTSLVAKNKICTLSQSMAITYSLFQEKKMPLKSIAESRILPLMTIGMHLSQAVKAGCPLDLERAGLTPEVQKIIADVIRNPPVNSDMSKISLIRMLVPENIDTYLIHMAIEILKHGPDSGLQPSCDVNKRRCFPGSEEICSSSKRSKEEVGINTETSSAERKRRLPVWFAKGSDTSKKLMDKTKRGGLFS
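Screening of the MLSMR collection measured strand separation of a quenched forked DNA duplex (100 nM) by 20 nM WRN with 2 mM ATP, all final. Compounds were preincubated with enzyme 15 min at room temperature.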
PI5P4Ka inh: inhibitors of human PI5P4K alpha; P48426; PI5P4Kalpha enzyme, ADP-Glo luminescence, 60 min; hits give low values; max response, %; 1.2% of 330,000 active; active = max response of -50% or lower; inconclusive = between -30% and -50%; inactive = -30% or higher; note: value at the top dose of about 77 µM; % is set by controls: 0 for no effect and ±100 for the full control effect
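qHTS, 1536-well: enzyme/substrate mix, compound by pin tool, 5 microM ATP final; RT 60 min; ADP-Glo reagents 1 (45 min) then 2 (30 min); luminescence.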
Pol iota inh: DNA polymerase iota (human) inhibition; Pol iota fluorescent replication assay, 10 min; 1% of 390,000 active; Potency, µM (doses to about 115 µM), for inactives: at the top dose activity, negative = inhibition, most hits filed as inhibitors; Q9UNA4; AID 588590; note: potency is the fitted concentration of half-maximal effect
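Fluorescent replication assay read twice, at 0 min and 10 min after adding 50 nM (final) substrate. Enzyme (10 nM) and compounds were first incubated 15 min at room temperature; enzyme-free buffer wells were negative controls.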
POLK inh: DNA polymerase kappa (human) inhibition; purified Pol kappa, fluorescent DNA synthesis assay, 10 min; Potency, µM (titrated, usually from 107 µM), inactives show top-dose activity, negative = inhibition, actives largely listed as inhibitors; 0.53% of 400,000 active; AID 588579; note: potency is the fitted concentration of half-maximal effect; % is set by controls: 0 for no effect and ±100 for the full control effect
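Kinetic fluorescence readout at 0 and 10 min followed reaction start with substrate at 50 nM final. Beforehand, enzyme (10 nM Pol kappa) stood 15 min with compound at room temperature; buffer-only wells were negative controls.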
Pol beta inh: inhibitors of human DNA polymerase beta | P06746 | Pol beta primer extension/strand displacement, fluorescence kinetic | Potency, µM (highest dose often 114 µM), for inactives: at the highest dose activity change, negative = inhibition, actives largely listed as inhibitors | 1.3% of 340,000 active | AID 485314; note: potency is the fitted concentration of half-maximal effect; % is set by controls: 0 for no effect and ±100 for the full control effect
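Pol beta (10 nM) and compounds were preincubated 15 min at room temperature, then 50 nM substrate (final) started primer extension/strand displacement. Reads were taken at 0 and 10 min; concentration-response data were fitted to a four-parameter Hill equation.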
Pol eta inh: inhibitors of human DNA polymerase eta; Potency, µM (highest dose often 114 µM), for inactives: at the top dose activity change, negative = inhibition, usual class: inhibitors; Q9Y253; AID 588591; recombinant Pol eta, fluorescent DNA replication assay; 1.2% of 390,000 active; note: potency is the fitted concentration of half-maximal effect; % is set by controls: 0 for no effect and ±100 for the full control effect
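Pol eta (10 nM) was preincubated with compounds for 15 min at room temperature, after which fluorescent replication substrate (50 nM final) was added to start the reaction. Fluorescence was read kinetically at 0 and 10 min.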
* = called active by the depositor; ? = inconclusive; . = not tested or not shown; ! = repeats disagree; [ ] = remark or other dose. Most compounds without a hit are left out; they make up all but 2.8% or so of the library. Unless noted, calls come from the whole dose curve; as a rule, active = well fitted curve in the direction sought with a large enough effect; inconclusive = small, poorly fitted or top-dose-only effect, or another doubt; inactive = no such curve, though single readings can be large; an effect the other way counts as inactive or inconclusive.

SMILES | WRN helicase inh | PI5P4Ka inh | Pol iota inh | POLK inh | Pol beta inh | Pol eta inh
Nc1c(C(=O)Nc2nc3ccccc3s2)sc2nc(-c3cccs3)ccc12 | ? | . | 31.6µM* | ? | -123.2% | 89.1µM*
N#CC(=C(O)COC(=O)Cc1c[nH]c2ccccc12)c1nc2ccccc2[nH]1 | -0.5% | -54.0* | 58.7% | -12.7% | . | -23.2%
CN1C/C(=C/c2ccccc2[N+](=O)[O-])C(=O)/C(=C\c2ccccc2[N+](=O)[O-])C1 | -8.4%[11.6 µM] | -18.2 | 89.1µM* | ? | . | ?
CCCCCCCCN1C(=O)[C@H](CC(=O)NCc2ccc(C)o2)C[C@@]2(C(=O)OCC)CCC=C12 | -14.8% | -60.7* | . | . | . | .
O=C1NC(=O)C(c2ccccc2[N+](=O)[O-])=C1Nc1ccc(O)c(Cl)c1 | 7.9% | ? | 28.2µM*! | 11.2µM*! | 11.2µM* | ?
CCC(Oc1ccccc1F)C(=O)N1CCC(c2nc3ccccc3s2)CC1 (stereo unspecified) | . | . | 31.4% | 3.5% | -11.6% | -16.9%
c1coc(CSSCc2ccco2)c1 | 50.1µM* | ? | ? | 8.91µM* | . | 20µM*
CCN(CC)C(=O)N1CCN(/[N+]([O-])=N/Oc2ccc([N+](=O)[O-])cc2[N+](=O)[O-])CC1 | . | . | ? | 0.3% | . | .
Cc1nnc(SCC2=C(C(=O)O)N3C(=O)C(NC(=O)Cc4ccccc4)C3SC2)s1 (stereo unspecified) | -19.0% | 1.9 | ? | ? | . | 22.4µM*
CC(C)(C)NC(=O)CN(C(=O)CCC(=O)Nc1nccs1)c1cccc(C(F)(F)F)c1 | -3.0% | -3.3 | 7.4% | 3.3% | -1.1% | -8.8%
COc1cc(/C=N/NC(=O)c2cc(-c3ccccc3Cl)nc3ccccc23)cc(OC)c1O | -13.6% | -12.2 | 31.2% | -7.1% | . | -22.9%
Nc1ccccc1C(=O)NCc1ccco1 | 8.2% | -3.7 | 55.7% | -8.8% | -0.2% | -7.8%
O=C(COC(=O)/C=C/c1ccco1)Nc1ncc(Cl)cc1Cl | -17.8%[57.1 µM] | -19.5 | 35.5µM* | ? | ? | 39.8µM*
Cc1cc(C)cc(N2CCCn3c2nc2c3c(=O)n(CCN3CCOCC3)c(=O)n2C)c1 | -5.0% | -4.1 | 6.7% | -9.1% | -1.1% | -8.0%
CC1=NN(c2ccc([N+](=O)[O-])cc2)C(=O)/C1=C\N(C)C | -15.8% | ? | -11.0% | -9.1% | -24.4% | -15.5%
O=C(COc1ccccc1C(=O)Nc1ccccc1)Nc1cccc([N+](=O)[O-])c1 | . | . | -12.3% | -18.4% | . | .
Cc1cn(S(=O)(=O)c2ccc(F)c(Cl)c2)cn1 | . | . | 21.6% | -4.7% | 3.0% | -16.4%
COC1=C(Nc2ccccc2)C(=O)c2ccccc2C1=O | -3.5% | 0.1 | 17.8µM* | -10.2% | ? | -23.0%
CC(=O)Nc1cccc(C(=O)/C=C/c2ccc(/C=C/C(=O)c3cccc(NC(C)=O)c3)cc2)c1 | . | . | . | . | -24.1% | .
O=C(CN1CCN(c2ccccc2F)CC1)NC(=O)NCc1ccco1 | -5.6% | -18.0 | ? | ? | 31.6µM* | -10.8%
CN1c2ccccc2C(C)(C)C12C=Nc1c(cc(N3CCOCC3)c3ccccc13)O2 (stereo unspecified) | -22.7% | 5.3 | 3.55µM* | -20.3% | 3.0% | 1.1%
CN(Cc1ccco1)c1cc(-c2ccoc2)ncn1 | . | . | . | 25.1µM* | . | .
Cc1ccc(-c2cc(C(=O)N3CCN(c4ncccn4)CC3)c3cc(Br)ccc3n2)o1 | ? | -72.6* | -17.7% | 4.6% | -26.4% | -16.1%
CCc1cc2cc3c(cc2nc1SCC(=O)Nc1nccs1)OCO3 | -9.4% | . | 70.8µM* | -1.6% | 0.4% | 8.3%
O=C(CSc1nnc(-c2ccc(S(=O)(=O)N3CCCC3)cc2)o1)NCc1ccco1 | -25.9% | . | 89.1µM* | ? | 25.1µM* | ?
SMILES | WRN helicase inh | PI5P4Ka inh | Pol iota inh | POLK inh | Pol beta inh | Pol eta inh
COc1cc2c(C#N)c(N3CCN(C)CC3)nc(N)c2c(N)n1 | . | . | . | . | -5.5% | .
CCOC(=O)c1c(NC(=O)CSc2nnc(-c3ccccc3C)n2C)sc(C(C)=O)c1C | ? | ? | 15.4% | ? | 18.2% | 35.5µM*
O=C(COC(=O)c1ccc(S(=O)(=O)NCc2ccco2)cc1)Nc1ccccc1 | -6.3% | -7.0 | 35.2% | -16.5% | . | -14.8%
CC1C/C(=C/c2ccco2)C(=O)/C(=C/c2ccco2)C1 (stereo unspecified) | . | . | . | . | 3.55µM* | .
Cc1cccc(C)c1NC(=O)CNC(=O)c1c(-c2ccccc2)noc1C | -8.2% | -7.2 | -20.9% | -13.7% | . | -6.9%
O=[N+]([O-])c1ccc(O/N=[N+](\[O-])N2CCN(c3ccccc3)CC2)c([N+](=O)[O-])c1 | . | . | ? | -22.3% | . | .
CN(C[C@H](Cc1ccccc1)N(C[C@H](CC1CCCCC1)N(CCc1ccccc1)N=O)N=O)N=O | -8.9% | -1.7 | 89.1µM* | ? | 10.9% | -12.2%
CCn1c(C)cc(/C=C2/NC(=O)N(CC(=O)Nc3cccc(C)c3)C2=O)c1C | -1.9% | -10.3 | -0.5% | -24.6% | -1.8% | 10.2%
N=C1C2=C3Sc4ccccc4N3CCCC2=NN1c1cccc(S(=O)(=O)O)c1 | ? | -53.4* | ? | -5.8% | -1.5% | ?
CCC(C)c1ccc(OCC(=O)Nc2ccc3c(c2)C(=O)NC3=O)cc1 (stereo unspecified) | -12.2% | 4.1 | 17.4% | 2.8% | 35.5µM* | -12.6%
O=C(/C=C/c1ccc(O)c(O)c1)c1ccc(S(=O)(=O)N2CCCCCC2)cc1 | ? | -64.4* | ? | -36.3% | ? | 7.94µM*
COc1cc(OC)c(OC)cc1/C=C/c1nccc2ccccc12 | . | . | ? | -21.3% | . | .
CC(C)(C)c1nnc2sc(SCC(=O)c3ccccc3)nn2c1=O | 10.9% | 9.6 | 5.2% | 2.4% | -0.9% | -10.0%
COc1cc(/C=C2\C(=N)N3N=C(C)SC3=NC2=O)cc(Cl)c1OCCOc1ccc(NC(C)=O)cc1 | -13.1%[11.6 µM] | -26.0 | ? | -1.9%[60.1 µM] | 2.9% | 89.1µM*
